Screens: PubChem, National Center for Advancing Translational Sciences (NCATS)
LmPK inhibitor = qHTS Assay for Inhibitors of Leishmania Mexicana Pyruvate Kinase (LmPK); purified LmPK, Kinase-Glo ATP luminescence, 1 h; Potency, µM (titrated, usually from 57.5 µM), for the others: at the top dose activity change, negative = inhibition, most hits filed as inhibitors; 290,000 compounds, 0.37% hits; AID 1721, 2009; further: potency means the concentration at half of the fitted maximal effect; on the % scale 0 is the no-effect control and ±100 the full control effect
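qHTS format; LmPK 0.1 nM; substrates PEP 0.5 mM and ADP 0.1 mM. One-hour room-temperature incubation, then coupled luciferase luminescence; 0.5 nM enzyme wells mark activation.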
FBPA Giardia inh = qHTS Assay for Inhibitors of Fructose-1,6-bisphosphate Aldolase from Giardia Lamblia; A8B2U2; purified Giardia FBPA; Potency, µM (top dose mostly 59.6 µM), for the others: at the highest dose activity, negative = inhibition, usual class: inhibitors; 290,000 compounds, 0.71% hits; further: potency means the concentration at half of the fitted maximal effect; on the % scale 0 is the no-effect control and ±100 the full control effect; nearly all actives have a fitted effect of over 55% in size
Target sequence (A8B2U2 whole entry, looked up): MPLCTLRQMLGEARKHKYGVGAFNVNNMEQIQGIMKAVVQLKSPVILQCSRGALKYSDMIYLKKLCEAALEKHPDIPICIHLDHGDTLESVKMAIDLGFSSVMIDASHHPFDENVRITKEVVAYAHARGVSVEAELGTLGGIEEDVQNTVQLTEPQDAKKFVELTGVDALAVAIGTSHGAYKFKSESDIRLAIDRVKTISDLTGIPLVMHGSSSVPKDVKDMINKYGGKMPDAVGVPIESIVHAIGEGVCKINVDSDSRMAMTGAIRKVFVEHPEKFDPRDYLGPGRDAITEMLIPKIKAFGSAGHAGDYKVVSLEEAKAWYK
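40 nM FBPA preincubated 10 min at RT with compound (up to 57.5 uM final), then substrate plus GAPDH/TPI/NAD/arsenate coupling and diaphorase/resazurin added. Fluorescence read after 20 min at RT, 525/598 nm.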
Cycloheximide cs = Cycloheximide Counterscreen for Small Molecule Inhibitors of Shiga Toxin; 300,000 compounds, 12% hits; cell reporter, cycloheximide protein synthesis inhibition counterscreen; max response, %; in the data active means max response mostly above about 13%, no sharp cut-off; inactive means mostly below about 14%; further: read at 38.3 µM for the half of the compounds with a filed dose; 0% is about no effect
Shiga toxin inh = A qHTS for Small Molecule Inhibitors of Shiga Toxin | Vero cells, Shiga toxin protein synthesis inhibition reporter | inhibition, % at 38.7 µM | 290,000 compounds, 9.2% hits | AID 2315, 2010; in the data active means inhibition mostly above about 28%, no sharp cut-off; inactive means mostly below about 43%; further: 0% is about no effect
Tb PYK inh = qHTS of Trypanosoma Brucei Inhibitors. pyruvate kinase (Trypanosoma brucei), Q57TT1. 410,000 compounds, 0.12% hits. TbPYK enzyme, Kinase-Glo Plus ATP luminescence, 45 min. Potency, µM (doses to about 76.8 µM), for the others: at the top dose activity, negative = inhibition, hits mostly inhibitors; further: potency means the concentration at half of the fitted maximal effect; on the % scale 0 is the no-effect control and ±100 the full control effect; nearly all actives have a fitted effect of over 50% in size
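Activity of T. brucei pyruvate kinase was followed by Kinase-Glo Plus luminescence after the enzyme reacted 45 min at room temperature with 130 uM ADP (final) and substrate. Test compounds were added before ADP at multiple concentrations.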
RE007 growth inh = qHTS Assay for Inhibitors of the HIV-1 protein Vpr; S. pombe RE007 Vpr strain, BacTiter-Glo ATP luminescence, 24 h; Potency, µM (top dose mostly 92.2 µM), without a hit: at the top dose activity change, negative = less growth, usual class: inhibitors; 360,000 compounds, 0.21% hits; active means well fitted falling curve with a large enough effect; inconclusive means small, poorly fitted or top-dose-only effect; inactive means no such curve, though single readings can be large or run the other way; further: potency means the concentration at half of the fitted maximal effect; on the % scale 0 is the no-effect control and ±100 the full control effect; nearly all actives have a fitted effect of over 50% in size
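Fission yeast strain RE007, carrying one chromosomally integrated HIV-1 vpr copy, was seeded at OD 0.01 in PMG+AL medium with 23 nL pinned compound. After 24 h at 30 °C and 99% humidity, viability was read by BacTiter-Glo luminescence.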
* = called active by the depositor; ? = inconclusive; . = no result shown; [ ] = another dose, or the depositor's remark. The sample as a whole holds a higher share of hits than the screen did. Unless noted, the call rests on the fitted dose curve; in most records, active means well fitted curve in the direction sought with a large enough effect; inconclusive means small, poorly fitted or top-dose-only effect, or another doubt; inactive means no such curve, though single readings can be large; an effect the other way counts as inactive or inconclusive.

SMILES	LmPK inhibitor	FBPA Giardia inh	Cycloheximide cs	Shiga toxin inh	Tb PYK inh	RE007 growth inh
CN(C)c1nccc(N(Cc2ccccc2)Cc2ccccc2)c1C#N	4.6%	-14.9%	35.9*	94.4*	1.8%	16.1%
COCCn1c(=O)c(-c2cn(C)c3ccccc23)nc2cnc(Oc3cccc(Cl)c3)nc21	.	3.3%	.	.	.	.
C=CCC1C=CC(Oc2ccc(OC)cc2)C(CO)O1 (centres undefined)	.	0.4%[12.9 µM]	.	.	.	.
N#Cc1ccccc1OCC(=O)Nc1ccc2c(c1)OCCCO2	-2.9%	-2.5%	49.8*	77.3*	-1.8%	11.9%
COc1ccc(CN(CC2CCCO2)C(=O)c2cc3ccccc3oc2=O)cc1 (centres undefined)	0.1%	2.7%	-2.1	2.8	-4.5%	3.2%
COc1ccc(N(CC(=O)Nc2ccc3c(c2)OCCO3)S(C)(=O)=O)c(OC)c1	-6.2%	-7.9%	34.0*	76.0*	3.6%	-19.1%
N#C/C(=C\c1cn(CCOc2ccccc2)c2ccccc12)C(=O)NCC1CCCO1 (centres undefined)	3.6%	1.0%	29.4*	-25.2	-2.9%	-13.8%
NC(=O)Cn1cc(C(=O)COc2ccccc2)c2ccccc21	0.1%	-5.8%	-5.0	-4.4	.	.
FC(F)(F)c1ccccc1/C=N/N1CCN(Cc2ccccc2)CC1	-3.8%	-4.6%	36.2*	109.0*	5.4%	6.5%
COC(=O)c1sccc1S(=O)(=O)N(CC(=O)NCc1ccc(F)cc1)c1ccccc1	.	.	.	.	-3.2%	.
O=C(Nc1cccc(C(=O)O)c1)/C(=C\c1ccc2c(c1)OCO2)NC(=O)c1ccc(Br)o1	2.4%	21.2%	16.4*	45.4*	-16.5%	-8.1%
COc1ccccc1-n1c(CCC(=O)O)ccc1-c1ccccc1	-0.1%	15.9%	31.9*	35.8*	3.5%	-0.7%
O=C(NCc1ccccc1Cl)c1c2c(nc3ccccc13)C(=O)N(C1CCCCC1)C2	.	.	.	.	0.8%	.
CC(=O)Nc1ccc(/C=C/c2nc(-c3ccccc3O)n(-c3ccccc3)n2)cc1	.	.	.	.	5.8%	.
Fc1ccc(Nc2nc(-c3cccc(Cl)c3)c3c(n2)-c2ccccc2OC3)cc1	.	.	.	.	-3.7%	.
CC(C)c1ccc(N2C(=O)NC(=O)/C(=C/C=C/c3ccco3)C2=O)cc1	0.0%	-5.3%	-2.0	-2.8	-26.4%	13.5%
O=C(NCC1CCCO1)c1sc2cc(Cl)ccc2c1Cl (centres undefined)	-7.5%	-1.6%	54.0*	76.1*	-4.2%	-1.0%
C/C(NC(=O)c1cccc(F)c1)=C1/C(=O)C[C@@H]2[C@H]1C2(C)C	6.3%	7.9%	23.4	21.8	4.8%	4.2%
CC(C)(Oc1ccc(CCNC(=O)c2ccc(-c3ccc(Cl)cc3)o2)cc1)C(=O)O	9.5%	17.2%	-0.9	-8.1	6.0%	-11.3%
CCCCC/C=C\C=C\C(O)CCCCCCCC(=O)O (centres undefined)	.	0.4%	.	.	.	.
Cc1ccc(C(=O)c2oc3ccccc3c2NC(=O)COc2ccccc2Cl)cc1	.	.	.	.	-4.8%	.
COc1ccc(C2=NN(C(=O)CN3CCOCC3)C(c3nc4ccccc4[nH]3)C2)cc1 (centres undefined)	-9.5%	0.0%	55.6*	105.3*	3.8%	-11.0%
S=C(NCC1CCCO1)Nc1ccc(Cl)c(Cl)c1 (centres undefined)	0.8%	1.4%	12.6	49.6*	-13.5%	-15.4%
CCn1c(/C=N/c2nc3ccccc3n2C)nc2ccccc21	-9.0%	1.6%	12.9*	23.8	-4.8%	-13.8%
O=C(CN1CCOCC1)Nc1ccc2c(c1)CCC2	0.3%	0.2%	16.6*	34.4	-3.6%	-12.7%
SMILES	LmPK inhibitor	FBPA Giardia inh	Cycloheximide cs	Shiga toxin inh	Tb PYK inh	RE007 growth inh
COc1ccc(-c2nc(-c3ccccc3)c(NC(C)C)o2)cc1	.	-0.7%	.	.	.	.
CN(C)/C=C/C(=O)/C=C/c1ccc(Cl)cc1	-12.0%	0.9%	45.3*	86.6*	-1.7%	-18.7%
CCOc1ccc(Cl)cc1/C=N/NC(=O)CNC(=O)c1ccccc1	-0.9%	?	-6.3	-5.1	-0.2%	2.8%
CCOc1cccc(Oc2ccc(C(F)(F)F)cn2)c1	-6.9%	-3.4%	-2.0	-3.4	-7.4%	-1.5%
O=C(N/N=C/c1cccnc1)c1cccc(NC(=O)c2ccc(Cl)cc2)c1	-2.8%	13.2%	2.7	19.5	2.5%	8.3%
Cc1ccc(C(=O)O/N=C(\N)c2ccc(Br)cc2)cc1	-1.2%	1.4%	32.8*	60.2*	6.0%	7.4%
O=C(O)c1ccccc1-c1ccc(C=C2C(=O)N(c3ccccc3)C(=S)N(c3ccccc3)C2=O)o1	17.7%	-13.5%	12.5	.	?	2.2%
Cc1cccc(NC(=O)Cn2nnc(C(=O)NCc3cccs3)c2N)c1	.	.	.	.	-1.3%	.
O=[N+]([O-])c1cccc(C2=NC(c3ccccc3)CO2)c1 (centres undefined)	2.6%	-3.0%	23.4*	80.9*	-2.2%	-5.4%
CC(C)C[C@H](NC(=O)CNC(=O)c1cc(Cl)ccc1Cl)B(O)O	.	.	.	.	0.5%	.
Cc1ccc(-n2c(=S)[nH]c3c(oc4ccccc43)c2=O)cc1C	-0.7%	12.0%	12.7*	27.4*	-10.7%	8.3%
O=C(/C=C/c1ccc(O)c(O)c1)O[C@@H]1C[C@@](O)(C(=O)O)C[C@H](O)[C@@H]1O	.	-18.8%	.	.	.	.
O=C(NC1CCCCCC1)C1CCN(C(=O)N2CCOc3ccc(Cl)cc32)CC1	.	.	.	.	2.9%	.
Cc1cccc(Cn2c(=O)n(Cc3ccc4c(c3)OCO4)c(=O)c3oc4ccccc4c32)c1	.	.	.	.	0.8%	.
O=C(Nc1ccc(O)cc1)c1ccccc1OCc1ccccc1	0.1%	2.8%	11.8	-0.9	-11.3%	33.0%
COc1cccc(CSc2nnc(-c3ccc(F)cc3)o2)c1	1.0%	-0.7%	17.9*	22.6	2.0%	-15.2%
O=C(O)c1ccccc1-c1ccc(/C=C2\SC(=O)N(c3ccccc3)C2=O)o1	2.2%	-3.3%	14.8*	.	0.2%	1.4%
O=C1c2ccccc2C(=O)N1CCN1CCc2ccccc21	-3.7%	-1.5%	37.2*	93.9*	-1.0%	-0.2%
COc1ccc(/C=C2\SC(=O)N(CCNC(=O)C3CCN(S(=O)(=O)c4cccs4)CC3)C2=O)cc1	-3.5%	0.1%	35.2*	43.8*	1.2%	-8.9%
CCOC(=O)C(=O)Nc1c(C(=O)Nc2cccc(F)c2)oc2ccccc12	.	.	.	.	5.9%	.
CCCN(CCC)C(=O)C(CCC(=O)OCCCN1CCN(CCOC(=O)Cc2c(C)n(C(=O)c3ccc(Cl)cc3)c3ccc(OC)cc23)CC1)NC(=O)c1ccccc1 (centres undefined)	.	.	.	.	-5.6%	.
O=C(O)c1ccccc1-c1cn2cc(Cl)ccc2n1	4.4%	?	0.9	10.9	-8.1%	0.9%
NC(=O)N/N=C/C=C/c1ccccc1	-1.3%	3.5%	-2.0	51.2	1.3%	7.2%
